# Measured values from PubChem BioAssay AID493248 (Broad Institute, 2011).
# Among all 2,300 compounds or so, about 1,400 (61%) were called active. Not shown: some 7% with an inconclusive outcome. How the calls were made is not given here. The set was probably picked from earlier hits. Not all results are given here. Results with a measured potency or affinity are listed apart.
# Biological target: FAD-linked sulfhydryl oxidase ALR (Homo sapiens) (UniProt P55789)
# Experiment: inhibitors of human ALR sulfhydryl oxidase, dose response, biochemical, H2O2 detection, luminescence, cherry-pick (AID 493248)
# Conditions: purified ALR, DTT oxidation, H2O2 HRP-luminol luminescence; at 10 µM (top of the series)
# Sequence of FAD-linked sulfhydryl oxidase ALR (Homo sapiens) (P55789 whole entry, looked up): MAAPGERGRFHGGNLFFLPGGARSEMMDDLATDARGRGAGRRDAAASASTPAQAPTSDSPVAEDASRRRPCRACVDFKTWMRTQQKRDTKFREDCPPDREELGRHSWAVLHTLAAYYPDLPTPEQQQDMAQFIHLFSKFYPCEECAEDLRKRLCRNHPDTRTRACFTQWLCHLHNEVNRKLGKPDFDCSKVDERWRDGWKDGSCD
row,Compound,"activity change, negative = inhibition [%]"
1,O=C(Nc1ccc(O)cc1)c1cc2n(n1)C(C(F)(F)F)CC(c1ccco1)N2 (centres undefined),-82.6
2,c1ccc2c(-c3csc(-c4ccncc4)n3)c[nH]c2c1,-10.2
3,CCCCCCC(=O)N/N=C/c1ccco1,-28.6
4,COc1cc(C=NNC(=O)c2ccc(NS(=O)(=O)c3cccs3)cc2)cc(Br)c1O,165
5,COc1nc(-c2ccccc2Cl)ccc1C#N,-32.6
6,Cc1ccc2cn[nH]c2c1N,-36.2
7,O=S(=O)(Nc1ccccc1O)c1ccc(Cl)nc1,-36.8
8,COc1ccc(N2C(=O)CC(NNc3ncc(Cl)cc3Cl)C2=O)cc1 (centres undefined),-50.3
9,CC1=NN(C(=O)c2ccc(Br)cc2)C(O)(c2ccccc2)C1 (centres undefined),286
10,O=C(NCc1ccc2c(c1)OCO2)C1CC(=O)N(c2ccc(O)cc2)C1 (centres undefined),-108
11,Cc1noc(C)c1S(=O)(=O)N(CC(=O)NCc1ccc2c(c1)OCO2)c1ccc(C(C)C)cc1,1.03
12,O=c1[nH]n(-c2ccc(Cl)cc2)c2ncccc12,291
13,O=C(CCCC(=O)c1ccccc1)Nc1ccc(O)cc1,182
14,S=c1[nH]nc(Cc2noc3ccccc23)n1-c1ccc(Cl)cc1,-49.3
15,COc1ccc(OC)c(/C(C)=N/Nc2ccc(C(=O)O)cc2)c1,-31.7
16,COc1ccc(CNc2nc3ccccc3n2CCN2CCCCC2)cc1,35.3
17,Brc1c(CSc2nnc(-c3ccco3)o2)nc2ccccn12,-95.5
18,O=C(O)c1ccc(N(c2ccccc2)c2ccccc2)cc1,-77.1
19,CCN(c1ccc(C)c(C)c1)S(=O)(=O)c1ccc2c(c1)CCN2C(=O)CCC(=O)O,-9.61
20,CCc1c(C)[nH]n(-c2ccc(Oc3ccccc3)c(S(=O)(=O)O)c2)c1=O,-7.16
21,Cc1cc(-c2n[nH]c(=S)o2)c(C)n1-c1ccccc1,19.3
22,COc1ccc(-c2csc(N(CCCN(C)C)C(=O)c3ccc(F)cc3)n2)cc1,-32.9
23,CCCS(=O)(=O)N1CCN=C1SCc1ccc(F)cc1,-0.819
24,CS(=O)(=O)N1CCN=C1SCc1cccc(F)c1,-0.153

row,Compound,"activity change, negative = inhibition [%]"
1,S=c1[nH]nc(-c2c[nH]c3ccccc23)o1,-89
2,CCn1c(-c2cc(OC)c(OC)c(OC)c2)n[nH]c1=S,-1.45
3,CCCCCCCCN1[C@@H](CC(=O)O)c2ccc(C(F)(F)F)cc2S1(=O)=O,-22.2
4,COc1cccc2c3c(c(=O)[nH]c12)CCC(C)(C)O3,-20.3
5,CCn1c(SCc2nc3sc(C(=O)O)c(C)c3c(=O)[nH]2)nc2ccccc21,-10.8
6,Cc1ccsc1C=Nc1ccc(O)cc1,-98
7,Cc1cccc(Oc2ccc(N)cc2)c1,-1.09
8,Nc1ccc(Oc2cc(N)cc(Oc3ccccc3)c2)cc1,29.7
9,CNc1nn(-c2cccc(Cl)c2)nc1N,-9.08
10,c1ccc(-c2cnc(CN3CCN(c4ccccc4)CC3)o2)cc1,-44.8
11,COc1cccc(/C=N/n2c(-c3n[nH]c4c3CCC4)n[nH]c2=S)c1O,-33.1
12,CCCC(C)NC(=O)Cc1ccc(Br)cc1 (centres undefined),60.9
13,CCCN1CCC(=O)N([C@H](CSc2ccc(OC)cc2)c2ccccc2)CC1,1.83
14,O=S1(=O)N=C(Nc2ccc(O)cc2)c2ccccc21,176
15,Cc1ccc(-c2c(C(=O)O)c(C(=O)O)c3n2CSC3)cc1,-43.7
16,S=c1[nH]nc(-c2ccco2)n1/N=C/c1ccccc1,0.752
17,Cc1n[nH]c(=S)n1/N=C/c1ccccc1,-93.3
18,Cc1cc(C(=O)NC2CCCc3c2cnn3-c2ccc(C)c(C)c2)no1 (centres undefined),-8.68
19,O=c1[nH]c(/C=C\c2ccccc2F)nc(O)c1[N+](=O)[O-],-17.7
20,O=C(CNS(=O)(=O)c1ccccc1)N/N=C/c1ccc(O)cc1,-113
21,Cc1nc2cccc(C(=O)Oc3ccc([N+](=O)[O-])cc3)c2o1,-34.6
22,CC1CC(C)CN(C(=O)c2ccc(-c3ccc([N+](=O)[O-])cc3)o2)C1 (centres undefined),-37.5
23,O=C(NCc1cccs1)C1CCN(S(=O)(=O)c2cccc3cccnc23)CC1,3.4
24,CCCCN(CCCC)c1ccc(C(=O)c2ccccc2C(=O)O)c(O)c1,-56.2

row,Compound,"activity change, negative = inhibition [%]"
1,CCN(CCNC(=O)CN(C)S(=O)(=O)c1cccc2nsnc12)c1ccccc1,-59.9
2,Cc1ccc(N=c2oc3cc(O)ccc3cc2C(N)=O)cc1,-84.9
3,CC/C(=N\NC(=O)CCC(=O)NCc1ccccc1)c1ccc(O)cc1,-98.7
4,Cc1nn(C)c(C)c1Sc1ccccc1N,-14.3
5,Cc1nc(N2CCN(c3ccccc3)CC2)[nH]c(=O)c1C,-42.3
6,Nc1ccc2oc(=O)c(-c3ccccc3)cc2c1,-86.7
7,Cc1ccc(N2CCN(C(=O)N3CCCC3)CC2)cc1C,-10.1
8,COc1cccc(CNc2nc3ccccc3n2CCN2CCCCC2)c1OC,-11.4
9,Cn1ccnc1SCc1cccc([N+](=O)[O-])c1,7.58
10,COc1cc(/C=C2\SC(=S)N(NC(C)=O)C2=O)ccc1OC(=O)c1ccco1,-26.5
11,Cc1cc(NC(=O)c2ccco2)sc1C,-98.7
12,COc1ccc(S(=O)(=O)N2Cc3ccccc3CC2C(=O)Nc2ccc(O)cc2)cc1OC (centres undefined),349
13,CSc1cccc(NC(=O)c2ccco2)c1,-98.6
14,COc1ccc(SCCc2ccncc2)cc1,-20.1
15,O=C(C1CCC1)N1CCN(c2ccc(Cl)cc2)CC1,-43.9
16,CCCC(=O)N1c2ccc(-c3csc(N)n3)cc2CC1C (centres undefined),-16.4
17,Cc1cc(N/N=C/c2ccccc2F)c2ccccc2n1,-22.6
18,Cc1cc(N/N=C/c2ccco2)c2ccccc2n1,-3.59
19,CC(=O)N1CCN=C1SCc1ccc(Cl)cc1,-8.99
20,O=C(Cn1cnc2ccccc21)N/N=C/c1ccccn1,0.505
21,S=c1[nH]ncn1/N=C/c1ccccc1,-73
22,COc1ccc(NC(=O)Nc2ccc3nccnc3c2)cc1,105
23,Cc1oc(C(=O)Nc2ccc(C(=O)O)cc2)cc1COc1ccccc1,-25.3
24,Cc1ccc(N(C(=O)c2ccc(Br)o2)C2C=CS(=O)(=O)C2)cc1 (centres undefined),-13.3

row,Compound,"activity change, negative = inhibition [%]"
1,CC1=C(C)CS(=O)N(S(=O)(=O)c2ccccc2)C1 (centres undefined),-41.8
2,O=C(Cc1c(C(=O)O)[nH]c2ccccc12)NCCN1CCN(c2cccc(Cl)c2)CC1,-54.4
3,O=C(NCCN1CCN(c2ccccc2)CC1)c1cccc(Cl)c1,-76.5
4,CC(C)CN(CC(C)C)c1nnc(N)s1,16.8
5,O=C(Nc1nc2ccc(S(=O)(=O)N3CCCCC3)cc2s1)c1ccncc1,-6.5
6,Cc1cccc(-c2n[nH]c(=S)n2/N=C/C=C/c2ccco2)c1,-98
7,COc1c(/C=N/Nc2ccc(C(=O)O)cc2)c(CCN(C)C(C)=O)cc2c1OCO2,-95.6
8,CC1CN(c2ccccc2)NC1=O (centres undefined),23.1
9,O=C(NCc1cccs1)c1nc2c(nnn2Cc2ccccc2Cl)c(=O)[nH]1,-7.82
10,Cc1n[nH]c(C)c1Sc1ccccc1N,54.6
11,COc1cc(OC)cc(-c2cn[nH]c2N)c1,-60.4
12,Cc1ccc(N=Nc2c(N)[nH]n3c(=O)cc(C)nc23)cc1,-55.4
13,Cc1nc(NS(=O)(=O)c2ccccc2C)c2c3c(sc2n1)CCC3,-0.709
14,CC1CCc2c(sc(NC(=O)c3ccccc3C(=O)O)c2C#N)C1 (centres undefined),-85.9
15,CCCCNc1cc(NC(C)=O)cc2cc(OC)c(OC)cc12,-66.6
16,COc1cccc(NC(=O)c2cc(OC)c(OC)c(OC)c2Br)c1,4.6
17,O=S(=O)(Nc1ncnc2sc3c(c12)CCC3)c1cc(F)ccc1F,5.9
18,CCC1(C)OC(=O)NN(c2ccc(C)cc2)C1(C)O (centres undefined),-35.5
19,COc1ccc(-c2cc(C(=O)NN)[nH]n2)cc1OC,-15.4
20,Cc1ccc(O)c(-c2cc(C(=O)NCc3ccncc3)[nH]n2)c1,-50.3
21,O=C(Nc1ccccc1F)c1ccc(Cn2cc(Cl)cn2)cc1,-100
22,Cn1nnc2c[n+](CC(=O)c3ccc(Cl)cc3)cc(Br)c21,-31
23,COc1ccc(-c2n[nH]c(=S)n2-c2ccc(C)cc2)cc1OC,3.4
24,Cc1cc(-c2n[nH]c(=S)n2-c2ccc(C)c(C)c2)no1,-43

row,Compound,"activity change, negative = inhibition [%]"
1,Cc1ccc(-n2c([C@@H]3C[C@H]3c3ccccc3)n[nH]c2=S)cc1,-34.6
2,Cc1cccc(-n2c(-c3ccncc3)n[nH]c2=S)c1,-2.76
3,O=C(Cn1cc(C(F)(F)F)ccc1=O)N/N=C/c1ccc(O)cc1,174
4,COc1cc(/C=N/Nc2ccc(C(F)(F)F)cn2)ccc1O,-15
5,COC(=O)Cc1c(C)c2ccc(OC(=O)c3ccccc3)cc2oc1=O,31.5
6,CCCN(Cc1ccc(N(CC)CC)cc1)CC1CC1,-0.019
7,CN(CC(=O)NC1CCCCC1)S(=O)(=O)c1cccc2cccnc12,5.38
8,O=C(Cc1ccccc1)Nc1ccc(C(=O)Nc2ccccc2C(=O)O)cc1,5.48
9,O=S(=O)(NCCCN1CCN(c2ccccc2F)CC1)c1cccc2cccnc12,20.3
10,O=C(O)c1cccc(NC(=O)c2cccc(S(=O)(=O)Nc3cccc([N+](=O)[O-])c3)c2)c1,-2.25
11,CNCc1ccccc1Sc1ccc(O)c(O)c1,-78.5
12,CC(=O)c1c(C)oc(C)c1CSCc1ccc(C(=O)O)o1,16.7
13,CC(C)NC(=O)c1ccc(CSCc2ccccc2Cl)o1,-4.45
14,Cc1cc(-c2ccccc2)nc2cc(C(=O)NCc3ccco3)nn12,-17.4
15,CS(=O)(=O)c1nsc2nc(=O)c(/C=C3\C=Nc4ccccc43)c(N)n12,-69.9
16,CCCc1nn2c(N)c(/C=C3\C=Nc4ccccc43)c(=O)nc2s1,-38
17,CCC(=O)Nc1ccc(C(=O)NCCCn2ccnc2)cc1,87.5
18,CCCC(=O)NC(c1ccc(N(C)C)cc1)c1ccc2cccnc2c1O (centres undefined),268
19,CC1=Nc2cccc3cccc(c23)N1C,-10.4
20,Cc1nc(-c2cccc(N)c2)cs1,-3.17
21,O=S(=O)(c1ccc(Cl)nc1)N1CCC(Cc2ccccc2)CC1,-5.04
22,CO/N=C/NC(=O)c1ccc([N+](=O)[O-])c(CS(=O)(=O)c2ccc(Cl)cc2)c1,7.26
23,Cc1nc([N+](=O)[O-])c(Br)n1CC(=O)c1ccc(Cl)cc1,-18.7
